High-throughput results as filed in PubChem BioAssay.
Hits are enriched below; roughly 2.5% of the tested compounds scored in any of these assays.
ANO1 block: mouse TMEM16A channel inhibition, primary screen; Q8BHY3; HEK293 TMEM16A/YFP iodide influx fluorescence, ionomycin; normalized B-score (activity score, 25-100; higher = stronger inhibition) at 10 µM; actives 1.2% (n = 310,000); AID 588511;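 active = ratio plate-corrected score three or more library SD toward inhibition, starting fluorescence score within five deviations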;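 also: score derived from kinetic fluorescence span divided by baseline fluorescence per well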
Target sequence (Q8BHY3 whole entry, looked up): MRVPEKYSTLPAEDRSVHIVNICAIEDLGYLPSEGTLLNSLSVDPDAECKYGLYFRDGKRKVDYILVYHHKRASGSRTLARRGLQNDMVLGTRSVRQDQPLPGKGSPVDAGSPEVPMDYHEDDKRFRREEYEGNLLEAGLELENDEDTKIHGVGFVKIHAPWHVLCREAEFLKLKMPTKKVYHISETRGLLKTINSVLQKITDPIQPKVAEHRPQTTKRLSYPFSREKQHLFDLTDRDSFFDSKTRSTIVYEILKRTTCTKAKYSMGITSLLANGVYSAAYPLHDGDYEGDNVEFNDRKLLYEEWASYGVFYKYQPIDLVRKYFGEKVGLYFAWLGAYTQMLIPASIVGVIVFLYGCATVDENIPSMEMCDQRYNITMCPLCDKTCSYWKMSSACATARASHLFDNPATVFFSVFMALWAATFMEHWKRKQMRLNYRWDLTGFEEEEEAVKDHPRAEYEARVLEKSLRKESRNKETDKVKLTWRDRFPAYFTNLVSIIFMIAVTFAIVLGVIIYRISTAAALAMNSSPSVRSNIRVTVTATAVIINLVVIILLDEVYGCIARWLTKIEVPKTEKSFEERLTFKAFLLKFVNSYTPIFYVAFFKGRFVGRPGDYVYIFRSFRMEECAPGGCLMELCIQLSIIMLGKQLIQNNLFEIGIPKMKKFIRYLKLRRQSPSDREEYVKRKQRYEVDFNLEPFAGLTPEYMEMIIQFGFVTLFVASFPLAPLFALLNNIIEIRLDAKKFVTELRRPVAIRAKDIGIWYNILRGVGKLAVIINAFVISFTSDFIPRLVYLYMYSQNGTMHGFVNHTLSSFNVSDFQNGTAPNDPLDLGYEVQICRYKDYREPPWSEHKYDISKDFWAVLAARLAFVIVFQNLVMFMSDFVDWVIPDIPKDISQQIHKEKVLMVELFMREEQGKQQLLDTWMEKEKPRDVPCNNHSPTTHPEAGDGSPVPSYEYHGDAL
CHT PAM: allosteric activators of human choline transporter CHT. Q9GZV3. CHT-expressing cells, membrane potential dye, choline EC20; hits give high values; LV-AA mutant CHT in HEK293 cells. B-score at 10 µM. actives 0.49% (n = 310,000). AID 488977;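 active = initial fluorescence not abnormally high and integrated response B-score, plate-corrected, over 3 SD above library mean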
TMEM16A act: mouse TMEM16A channel activation, primary screen; HEK293 TMEM16A/YFP-H148Q/I152L, iodide quench fluorescence; hits give low values; B-score at 10 µM; actives 0.3% (n = 340,000); AID 623877;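 active = fluorescence-ratio B-score plate-corrected deviation score at least 3 library SD below zero, with starting fluorescence score within 5 deviations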;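 also: channel opened by trigger with iodide after compound preincubation; score built on the fluorescence ratio of max minus min over baseline; more negative score means more quench and so TMEM16A activation or potentiation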
CHT inh: inhibitors of human choline transporter CHT. Q9GZV3. CHT-expressing cells, membrane potential dye, choline response; hits give low values. B-score at 10 µM. actives 0.86% (n = 310,000);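 active = B-score over 3 SD under the library average, and starting fluorescence ratio not unusually high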;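 also: choline stimulus applied at its EC90 after an EC20 pre-addition; B-score computed on integrated fluorescence ratio after choline addition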
PKA-R2B activ: PKA-R2B complex activation; P22694+P31323; PKA-R2B holoenzyme dissociation, Cy5-IP20 fluorescence polarization; R2B truncated from residue 108, S112A mutant; 0% DMSO only, 100% 113 µM cGMP; activation, % at 11.4 µM; actives 0.079% (n = 340,000); AID 504700;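 active = activation above a cutoff set at the mean over all compounds plus 3 SD, cut at about 18% in these data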;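 also: higher means more holoenzyme dissociation and a rise in polarization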
PKA-R1A act: activators of PKA-R1A complex. P00514+P68181. activation, % at 11.4 µM. actives 0.083% (n = 340,000). PKA-R1A dissociation, Cy5-IP20 fluorescence polarization; scaled: DMSO 0%, 113 µM cGMP 100%;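 active = percent activation above the mean of all tested compounds plus 3 SD, cut at about 19% in these data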;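 also: higher means more PKAc released from R1A so a rise in polarization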
CHT block conf: confirmation of human choline transporter CHT inhibitors; shares compounds with CHT inh; CHT-expressing cells, choline membrane potential dye; LV-to-AA substituted CHT, HEK293 cells; CHT activity remaining % of control (hits give low values), % at 10 µM; actives 70% (n = 2,400); AID 493221;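 active = choline transporter activity left, mean of duplicates at 10 µM, below buffer-only control mean minus 3 SD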;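 also: depolarization triggered by choline at its EC90 following an EC20 pre-addition; 0% = hemicholinium-3 full block and 100% = buffer-only control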
HEK293 MPD ctr: counter-screen for CHT inhibitors: effect in parental HEK293 cells. membrane potential ratio readout (active if shifted either direction beyond buffer ±3SD; no single direction) at 10 µM. shares compounds with CHT inh. membrane potential dye, choline response; active = decrease or increase beyond buffer ±3SD. actives 4% (n = 2,400);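 also: parental cells lack the transporter so any hit is non-specific; ratio is peak minus trough fluorescence over baseline after EC90 choline challenge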
An asterisk follows results filed as active; i = inactive; . = no result shown.

SMILES	ANO1 block	CHT PAM	TMEM16A act	CHT inh	PKA-R2B activ	PKA-R1A act	CHT block conf	HEK293 MPD ctr
CCC(CO)NCc1cc(OC)c(OCC(=O)NCCc2ccccc2)cc1Br (centres undefined)	i	i	i	i	3	2	.	.
C#CCCOC(=O)Nc1ccccc1	i	i	i	i	5	1	.	.
O=S(=O)(NCCN1CCOCC1)c1cccs1	i	i	i	-9.3*	-2	14	i	i
O=C(NC1CCCN(Cc2ccc(Cl)cc2)C1)c1cnc2ccccn2c1=O (centres undefined)	i	i	i	i	-1	-3	.	.
CC(C)CCNC(=O)COc1ccc2c(c1)C(=O)CC(C)(C)O2	i	i	i	i	0	0	.	.
CC(=O)C[C@H]1c2cc(F)ccc2S(=O)(=O)N1c1ccc(N(C)C)cc1	i	i	i	i	9	-2	.	.
CC(C)CC(OC(=O)c1ccc(Cl)nc1)C(=O)NC1CCCC1 (centres undefined)	i	i	i	i	-1	5	.	.
CCN(c1ccc(OC)cc1)S(=O)(=O)N1CCCC(C(=O)NCc2cccc(C)c2)C1 (centres undefined)	i	i	i	i	-1	-10	.	.
O=[N+]([O-])c1ccc(O)c(/C=N/NC2=NS(=O)(=O)c3ccccc32)c1	i	i	i	-5.6*	2	-13	60%*	i
CC1=C(C(=O)OCc2ccccc2)C(c2ccc(Br)cc2)NC(=O)N1CCCCCC(=O)O (centres undefined)	i	i	i	i	4	-15	.	.
CCOc1ccccc1C(=O)OCC(=O)NCCNC(=O)COC(=O)c1ccccc1OCC	i	i	i	i	2	0	.	.
COc1cc(C(=O)Nc2nc(C)cc(C)n2)cc(OC)c1OC	i	i	i	i	6	-6	.	.
O=C(Nn1cnnc1)c1cc(Br)ccc1Cl	i	i	i	i	2	7	.	.
CSc1ccc(CNCCCSc2ncccn2)cc1	i	i	i	-5.6*	-3	-12	i	i
Cc1csc(=N)n1CC(=O)N1CCc2ccccc21	i	i	i	-9.6*	2	-12	21%*	i
CCOC(=O)N/N=C(\CCC(=O)O)c1cccs1	i	i	i	i	-8	-1	.	.
CCOC(=O)N1CCN(CC(O)COc2ccccc2C(C)C)CC1 (centres undefined)	i	i	i	i	-11	10	.	.
COC(=O)CN(C)C(=O)c1ccc(OC)c(OC2CCN(C(C)C)CC2)c1	i	i	i	i	2	8	.	.
Cc1[nH]n(-c2ccc(Cl)cc2)c(=O)c1C(=O)c1ccccc1	i	i	i	-11*	-9	-13	i	i
COc1ccc([N+](=O)[O-])c(S(=O)(=O)c2ccccc2)n1	i	i	i	-5.3*	.	.	44%*	i
N#Cc1c(Cl)nc2c(c1C#N)CCCC2	i	i	i	i	-9	-6	.	.
O=C(CN1CCN(Cc2ccc(Cl)cc2)CC1)N1CCc2ccccc21	i	i	i	-6.2*	-5	-6	48%*	i
CCCn1c2ccccc2c2cnn(CC(=O)NCCN(C)C)c(=O)c21	i	i	i	-8*	9	-13	19%*	i
Clc1ccc(CSc2ncnc3nc[nH]c23)cc1	i	i	i	-6.2*	-5	6	i	i
O=C(N/C(=C/c1cccs1)c1nc2ccccc2[nH]1)c1ccccc1	i	i	i	i	-4	1	.	.
SMILES	ANO1 block	CHT PAM	TMEM16A act	CHT inh	PKA-R2B activ	PKA-R1A act	CHT block conf	HEK293 MPD ctr
CN(/N=C/c1cc(Cl)cc(Cl)c1O)C(=S)NC(C)(C)C	100*	i	i	-5.4*	-2	-5	68%*	i
CCCc1cc(C(=O)Cc2ccc(F)cc2)c(O)cc1O	100*	i	i	-6.5*	-12	-8	62%*	i
CCS(=O)(=O)C1=NSC2=NC(=O)/C(=C\c3ccc(OS(=O)(=O)c4ccccc4)c(OC)c3)C(=N)N21	i	i	i	-5.3*	1	3	48%*	i
CC(C)COP(=O)(OCC(C)C)C(Nc1ccccc1)c1ccc2c(c1)OCO2 (centres undefined)	i	i	i	i	9	-15	.	.
CSC1=NSC2=NC(=O)/C(=C\c3ccc(OC(=O)c4ccco4)cc3)C(=N)N12	i	i	i	i	2	2	.	.
O=C1Nc2ccc(F)cc2C12Nc1ccccc1-c1nnc(SCc3ccccc3Cl)nc1O2 (centres undefined)	i	i	i	-6.1*	9	-2	i	i
CCc1ccc(N/C(=N/c2nc(C)cc(C)n2)NC(C)=O)cc1	i	i	i	-5.8*	6	-2	58%*	i
O=C1CSC(=Nc2ccc(Cl)cc2)N1Cc1cccnc1	i	i	i	i	5	-2	.	.
O=C(Nc1ccc(S(=O)(=O)NCC2CCCO2)cc1)c1ccccc1 (centres undefined)	i	i	i	i	-2	2	.	.
COc1cccc(NC(=O)CCNS(=O)(=O)c2ccc3c(c2)CC(C)N3C(=O)C2CC2)c1 (centres undefined)	i	i	i	-5.2*	1	-2	i	i
O=C(NNc1ccc(C(F)(F)F)cc1[N+](=O)[O-])c1ccc(NS(=O)(=O)c2ccc(F)cc2)cc1	i	i	i	-10*	4	-2	52%*	i
COc1ccc2c(c1OC)C(=O)N1c3ccccc3C(=O)N(c3ccccc3)C21 (centres undefined)	i	i	i	-8.5*	13	1	i	i
CC(NC(=O)NC1CCCCC1)c1ccc2c(c1)OCO2 (centres undefined)	i	i	i	-6.7*	6	-3	66%*	i
